Rows were chosen to be rich in hits. Some 2.4% of all compounds tested hit in one or more screens of this group.
D2 ag-1 – HTS Assay for Allosteric Agonists of the Human D2 Dopamine Receptor: Primary Screen for Agonists; HEK293 T-REx D2 cells, calcium flux agonist mode; activation, % at 2 µM; 340,000 tested, 0.53% active;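 active = activation over 3 SD above normal in the single-dose calcium agonist read, cut at about 30% in these data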; note: 0% is about no effect
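In this primary screen, compounds producing a positive calcium signal within 180 s of addition to tetracycline-induced, force-coupled HEK293 Trex D2 cells are flagged; cells are dye-loaded with a no-wash calcium kit beforehand.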
D2 PAM-1 – Beta-Arrestin HTS for Positive Allosteric Modulators of the Human D2 Dopamine Receptor: Potentiators | 360,000 tested, 0.23% active | AID 624464, 2012 | potentiation, % (no concentration beside the values) | DiscoveRx D2 beta-arrestin cells, luminescence, 90 min; 100% = 57 uM dopamine signal; in the data active = potentiation above about 50%; inconclusive = mostly about 30% to 49%
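PathHunter D2 cells, attached overnight at 37 deg C, received compound in DMSO plus dopamine at EC20 (50 nM final) for 90 min at 37 deg C. Beta-arrestin recruitment was read as luminescence after 1 h with detection reagent at ambient temperature.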
D2 antagonist – HTS Assay for Allosteric Antagonists of the Human D2 Dopamine Receptor: Primary Screen for Antagonists; D(2) dopamine receptor (Homo sapiens), P14416; HEK293 TREx D2 cells, calcium flux, dopamine EC80; inhibition, % at 10 µM; 340,000 tested, 2% active; in the data active = inhibition above about 30%; inactive = below that, where a call was filed; note: 0% is about no effect
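In this primary screen, negative modulation is detected by tracking calcium flux after an EC80 dopamine challenge in inducible HEK293 T-REx D2 cells preexposed to test compound for 180 s.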
D2 PAM-2 – HTS Assay for Positive Allosteric Modulators of the Human D2 Dopamine Receptor: Primary Screen for Potentiators; 340,000 tested, 0.34% active; HEK293 T-REx D2, calcium flux, EC20 dopamine potentiation; potentiation, % at 10 µM;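 active = potentiation over 3 SD above the plate norm, cut at about 30% in these data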; note: 0% is about no effect
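Tetracycline-induced HEK293 T-REx cells force-coupled to calcium signalling expressed D2; compounds were pin-added after a 10 s baseline, read kinetically 180 s, then an EC20 dopamine challenge followed with a further 180 s calcium read.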
B2AR arrestin – qHTS assay of beta-arrestin-biased ligands of beta2-adrenergic receptor; Beta-2 adrenergic receptor (Homo sapiens), P07550; beta-arrestin recruitment to beta2AR, cell-based reporter; Potency, µM (titrated, usually from 46.1 µM), for the others: top-dose activation, hits mostly activators; 330,000 tested, 0.02% active;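 note: potency is the fitted concentration of half-maximal effect; 0% = DMSO controls and full agonism = EC100 isoproterenol or metaproterenol; nearly all actives have a fitted effect of over 65% in size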
Target sequence (P07550 whole entry, looked up): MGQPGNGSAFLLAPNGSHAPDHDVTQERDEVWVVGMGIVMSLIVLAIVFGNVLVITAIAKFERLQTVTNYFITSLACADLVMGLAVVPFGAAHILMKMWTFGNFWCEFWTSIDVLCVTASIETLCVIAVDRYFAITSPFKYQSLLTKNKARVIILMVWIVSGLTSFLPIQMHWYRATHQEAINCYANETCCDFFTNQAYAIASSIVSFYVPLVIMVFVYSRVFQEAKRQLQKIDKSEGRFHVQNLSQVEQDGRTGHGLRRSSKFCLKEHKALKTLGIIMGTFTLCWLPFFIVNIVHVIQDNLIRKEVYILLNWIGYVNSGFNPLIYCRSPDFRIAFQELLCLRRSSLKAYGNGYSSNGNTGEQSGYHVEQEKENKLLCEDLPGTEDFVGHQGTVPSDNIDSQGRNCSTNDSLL
D2 ag-2 – Beta-Arrestin HTS for Positive Allosteric Modulators of the Human D2 Dopamine Receptor: Agonists; DiscoveRx PathHunter D2 beta-arrestin, luminescence, 90 min; 100% = 57 uM dopamine signal; activation, % (test concentration not listed); 360,000 tested, 0.084% active; AID 624465, 2012; in the data active = activation above about 40%; inconclusive = between about 15% and that limit
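DiscoveRx PathHunter D2 beta-arrestin cells (2,100/well) attached overnight, then compound-stimulated 90 min at 37 C in HBSS/10 mM HEPES/0.1% Tween-20 buffer; beta-galactosidase complementation read by luminescence after 1 h at ambient temperature. Dopamine 57 uM final (EC100) as control.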
D3 ag – qHTS of D3 Dopamine Receptor Agonist: D3 Dopamine Receptor B-arrestin Agonist Confirmatory Assay | shares compounds with D2 ag-1 | DiscoveRx D3 beta-arrestin cells, luminescence, 90 min | Potency, µM (titrated, usually from 76.9 µM), for inactives: at the top dose activation, most hits filed as activators | 2,300 tested, 4% active | AID 720506, 2013;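 note: potency is the fitted concentration of half-maximal effect; 100% = dopamine control response; nearly all actives have a fitted effect of over 70% in size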
D2 ag-3 – qHTS of D3 Dopamine Receptor Agonist: D2 Dopamine Receptor B-arrestin Agonist Counterscreen. 2,300 tested, 5.9% active. DiscoveRx PathHunter D2 beta-arrestin, luminescence, 90 min; response scale: percent relative to full dopamine signal. Potency, µM (titrated, usually from 76.9 µM), for the others: top-dose activation, usual class: activators. shares compounds with D2 ag-1; note: potency is the fitted concentration of half-maximal effect; % of control where 0% means no effect; nearly all actives have a fitted effect of over 70% in size
An asterisk follows results filed as active; ? = inconclusive; . = not tested or not shown. Unless noted, calls come from the whole dose curve; as a rule, active = well fitted activation curve with a large enough effect; inconclusive = small, poorly fitted or top-dose-only effect; inactive = flat fitted curve, though single readings scatter.

SMILES	D2 ag-1	D2 PAM-1	D2 antagonist	D2 PAM-2	B2AR arrestin	D2 ag-2	D3 ag	D2 ag-3
O=C1SCCN1N=Cc1ccc([N+](=O)[O-])o1	.	-0.6	.	.	.	-0.6	.	.
CCOC(=O)c1c(NC(=S)Nc2ccccc2)sc2c1CCN(CC)C2	7.8	-23.4	-2.7	-13.7	0.3%	-0.2	-17.1%	-2.2%
CC(C)Oc1ccccc1C1CC(=O)Nc2c1c(=O)n(C)c(=O)n2C (centres undefined)	0.9	.	24.6	-13.9	-0.2%	.	.	.
COc1ccccc1Cn1c(-c2ccccc2OC)nc2ccccc21	1.0	-9.5	21.9	9.6	-0.9%	-2.1	.	.
CC(CCCCCCCCC(=O)O)N(CCO)C(=O)OC(C)(C)C (centres undefined)	0.2	-5.8	-2.3	6.7	0.0%	-4.2	-1.7%	-2.8%
O=C(c1cc2ccccc2o1)N1CCOCC1	0.0	-16.3	2.3	-12.6	0.0%	-3.3	.	.
OCCC1CN(Cc2ccc(F)cc2)CCN1CCCc1ccccc1 (centres undefined)	0.6	-3.7	-6.8	-17.1	0.8%	-1.2	.	.
COc1ccc(CC2(CO)CCN(Cc3cc4ccccc4o3)CC2)cc1	.	17.8	.	.	5.0%	62.2*	?	11.2µM*
O=C(CN1CCN(Cc2ccccc2)CC1)NCCNc1ccc([N+](=O)[O-])cn1	1.3	-2.1	-8.3	5.7	0.0%	-3.8	.	.
COC(=O)c1[nH]c2ccccc2c1NC(=O)CN1CCN(C(=O)c2ccco2)CC1	58.1*	9.4	20.6	-19.4	-1.3%	?	?	19.5%
COc1ccc(CCNC(=O)CNCC(c2ccccc2)N(C)C)cc1OC (centres undefined)	32.6*	-6.5	-1.9	-14.1	-0.2%	7.0	7.7%	11.2%
CCOc1ccccc1N1CCN(Cc2cccc(OC)c2O)CC1	44.8*	-1.7	67.7*	-4.6	0.0%	12.7	-12.3%	29.0%
COc1cc(Cl)c(C)cc1NC(=O)c1ccccc1NC(=O)CN1CCN(c2ccccn2)CC1	.	7.2	.	.	.	0.2	.	.
Cc1cc(C)c(C#N)c(SCc2cn3ccccc3n2)n1	-0.3	-11.4	-8.9	3.7	-2.5%	0.7	.	.
Cc1csc(NC(=O)c2cnc3ccccc3n2)n1	25.4	-2.0	-16.7	18.8	-0.1%	-1.9	-15.6%	0.7%
Cc1ccccc1NC(=O)CN1CCN(C(=O)c2ccco2)CC1	43.8*	3.8	-14.9	-10.6	0.1%	10.6	-6.5%	22.4%
CCOC(=O)c1cccc(NC(=O)c2cnccn2)c1	.	-6.2	.	0.6	-0.3%	-3.7	-11.6%	-3.1%
O=C1CC(N2CCOCC2)C(=O)N1Cc1ccc(N2CCCC2=O)cc1 (centres undefined)	1.0	-2.2	17.5	-2.8	-1.0%	0.5	.	.
O=C(CSCc1ccccc1Br)N/N=C/c1ccc(OCC(=O)N2CCCCC2)cc1	0.9	-5.3	0.3	8.9	3.2%	1.0	.	.
O=C(Nc1ccccc1)c1nc[nH]c1C(=O)N1CCc2ccccc2C1	-0.5	-18.3	10.2	-26.6	0.1%	2.0	.	.
CCOC(=O)C1(CCc2ccccc2)CCN(Cc2ccc(O)cc2)CC1	1.3	-29.0	26.1	-19.5	0.4%	0.3	.	.
NC(=O)c1ccc(NC(=O)CN2CCN(C(=O)c3ccco3)CC2)cc1	.	-1.2	.	.	0.2%	12.5	?	?
CCOC(=O)c1ccc(NC(=O)CN2CCN(C(=O)c3ccco3)CC2)cc1	79.6*	21.4	67.4*	-5.8	0.0%	?	22.4µM*	?
O=C(NCC(=O)N(c1ccc(F)cc1)C(C(=O)NC1CCCC1)c1ccncc1)c1ccco1 (centres undefined)	0.8	-4.9	0.3	4.0	-0.3%	-1.6	.	.
Cc1ccc(NC(=O)c2nc[nH]c2C(=O)NCCCCCNC(=O)OC(C)(C)C)cc1	-0.2	5.8	-2.5	-13.9	0.3%	4.6	11.8%	-0.8%
SMILES	D2 ag-1	D2 PAM-1	D2 antagonist	D2 PAM-2	B2AR arrestin	D2 ag-2	D3 ag	D2 ag-3
CN(C)C(=O)CN1C(=O)c2cccc3cccc1c23	-0.7	-18.3	-2.7	12.2	-0.6%	-5.4	.	.
CCN1CCC(NC(=O)Nc2ccccc2C(=O)OC)CC1	-0.6	-16.7	-13.0	-5.0	0.4%	-0.7	.	.
COCCN(C(=O)c1ccc(COc2ccccc2)o1)c1c(N)n(CC(C)C)c(=O)[nH]c1=O	-0.2	-14.7	-13.2	1.4	-2.3%	3.6	-7.4%	-2.4%
Cc1ccc(NC(=O)CSc2nnc(Cc3cccn3C)n2-c2ccc(F)cc2)c(C)c1	-0.8	-4.1	-0.1	-20.5	-0.5%	-2.8	.	.
CCOC(=O)C1CCN(C/C=C/c2ccccc2OC)CC1	4.0	-9.7	18.4	-20.1	-1.0%	-4.3	.	.
CC1CCCC(NC(=O)C2COc3ccccc3O2)C1C (centres undefined)	-0.6	-19.0	-13.8	6.1	-1.6%	-1.4	-3.5%	-2.6%
O=C(c1cc2ccccc2o1)N1CC=C(c2ccccc2)CC1	58.5*	-11.5	46.1*	-15.7	0.0%	-20.3	12.1%	6.9%
Clc1ccc(CN2CCN(c3ncccn3)CC2)c(Cl)c1	75.8*	59.4*	89.8*	-23.9	0.1%	78.8*	?	28.2µM*
COc1ccc(OC)c(NC(=O)Nc2ccc(O)c3ccccc23)c1	.	25.2	.	.	.	?	.	.
O=C(NCc1ccccc1F)C1CCN(c2nnc(-n3cccc3)s2)CC1	-0.8	.	.	.	.	.	.	.

Screens from PubChem.
